# aSyn yeast inh = rescues yeast growth from alpha-synuclein toxicity. Yeast expressing alpha-synuclein, growth rescue, BacTiter-Glo, 24 h. AID 652106. Potency, µM (highest dose often 46.1 µM), actives largely listed as activators. actives 0.14% (n = 370,000); further: nearly all actives have a fitted effect of over 65% in size
#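 Rescue of yeast growth: cells expressing toxic alpha-synuclein, induced in galactose at OD600 0.02, incubated with compound 24 h at 30 C. ATP luminescence quantified growth; inhibitors of toxicity appear as activators.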
# Abeta yeast res = A-beta toxicity reversal in yeast; Potency, µM (titrated, usually from 46.1 µM), actives largely listed as activators; yeast expressing A-beta42, growth rescue, OD600, 48 h; response scale: 0% DMSO, 100% iron-clioquinol control; actives 0.063% (n = 410,000); AID 1347071; further: nearly all actives have a fitted effect of over 55% in size
#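 Yeast growth medium received pinned compounds, then yeast cells expressing toxic A-beta were added; plates incubated at 30 C for 48 hr. Growth read as absorbance at 600 nm, normalized to DMSO and equimolar FeCl3 plus clioquinol controls.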
# TDP43 rescue = inhibitors of TDP-43 toxicity in yeast | TDP-43 expressing yeast growth rescue, BacTiter-Glo, 24 h | Potency, µM (doses to about 46.1 µM), actives largely listed as activators | actives 1.8% (n = 410,000); further: nearly all actives have a fitted effect of over 50% in size
#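 Yeast cells expressing TDP-43 under galactose induction are exposed to compounds for 24 hr at 30 deg C. BacTiter-Glo luminescence measures growth, so protective compounds score as activators.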
# FUS yeast rescue = suppressors of FUS proteinopathy in yeast | Potency, µM (titrated, usually from 76.6 µM), usual class: activators | S. cerevisiae FUS-expressing, growth rescue, OD600, 24 h | actives 0.24% (n = 390,000); further: nearly all actives have a fitted effect of over 55% in size
#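 Galactose (2%) drives FUS expression in yeast precultured in raffinose; seeding density OD 0.005. Test compounds incubated 24hr at 30C and 99% humidity before absorbance at 600 nm was measured.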
# Numbers stand for hits; n = inactive; u = inconclusive; x = no result given; [ ] = another dose, or the depositor's remark. In the library only some 2.1% were active in any assay of this set; here they are far more common. The call rests on the fitted dose curve; in most records, active means well fitted curve in the direction sought with a large enough effect; inconclusive means small, poorly fitted or top-dose-only effect, or another doubt; inactive means no such curve, though single readings can be large; an effect the other way counts as inactive or inconclusive.
SMILES,aSyn yeast inh,Abeta yeast res,TDP43 rescue,FUS yeast rescue
COC(=O)[C@@]12CCCCC3=C1N(CCC3)C(=O)[C@H]2CC(=O)NCCCN1CCCC1=O,x,x,x,n
COc1ccc(NC(=O)N2CCN(S(=O)(=O)c3ccc4c(ccn4C)c3)CC2)c(OC)c1,n,n,n,13µM
CC(=O)Nc1ccc(C(=O)OCCCOC(=O)c2ccc(NC(C)=O)cc2)cc1,n,n,n,n
COCCCN1C(=O)[C@H](CC(=O)NCC23CC4CC(CC(C4)C2)C3)[C@]2(C(=O)OC)CCCCC=C12,x,x,x,n
CC(C)(C)C(=O)Nc1nnc(SCc2ccc(F)cc2)s1,x,u,18µM,n
COc1ccccc1C(=O)Nc1nnc(SCc2cc(=O)c3ccccc3[nH]2)s1,x,n,n,n
CN(C)c1ccc(N=Nc2ccc(/C=C/c3ccnc4ccccc34)cc2)cc1,n,x,x,x
COc1cc2c(C(=O)N3CCN(c4cc(Cl)ccc4C)CC3)cn(CC(C)C)c(=O)c2cc1OC,x,n,n,n
Cc1ccc2oc(C(=O)NCc3ccc4c(c3)OCO4)c(C)c2c1,n,n,22.4µM,n
COc1cccc2c1C(=O)c1c(O)c3c(c(O)c1C2=O)C[C@](O)(C(C)=O)C[C@H]3O[C@@H]1C[C@@H](N)[C@@H](O)[C@@H](C)O1,11.2µM,n,n,n
O=C(c1ccc2c(c1)OCO2)N1CCN(S(=O)(=O)c2ccc(Br)cc2Cl)CC1,n,n,18µM,n
CCC(C(=O)NCc1ccccc1Cl)n1c(=O)c2cccn2c2ccccc21 (configuration not stated),x,n,n,n
Cc1ccc(-c2cc(N)n(-c3ccccc3)n2)cc1,n,n,20µM,n
CCCCCCSc1ccc(-c2nc3ccc(Cl)cn3c2NCCCC)cc1OC,n,n,n,n
Cc1sc2nc(COC(=O)CNC(=O)c3ccc(F)cc3Cl)[nH]c(=O)c2c1C,x,x,x,n
CCC(=O)N1c2ccccc2CC1C(=O)NCCN1CCN(c2cccc(C(F)(F)F)c2)CC1 (configuration not stated),x,n,n,n
Cc1noc(C)c1NC(=O)N(C)C[C@@H]1OCc2ccccc2-c2c(n(C)c3ccccc23)C(=O)N([C@H](C)CO)C[C@H]1C,n,n,n,n
Cc1cc(C)n2nc(SCc3ccc(F)cc3Cl)nc2n1,n,n,11.2µM,n
CCOC(=O)c1c(Nc2ccc(OCC)cc2)nnc(-c2ccccc2)c1-c1ccccc1,n,n,n,n
N#CC1=C(N)N(c2ccccc2Sc2ccccc2)C(=O)C1,n,n,n,28.2µM
COc1cc(Cl)c(C)cc1NC(=O)C1CCN(c2nc3ccccc3n3cccc23)CC1,x,n,n,u
CCc1ccc(N2C=C(C(=O)OC)C(c3ccc(OC)cc3)C(C#N)=C2N)cc1 (configuration not stated),25.1µM,n,u,u
CC(C)[C@@H]1C(=O)N[C@H](Cc2cn(S(=O)(=O)c3ccccc3)c3ccccc23)C(=O)N1C,x,x,x,n
O=C(c1ccc(COc2ccccc2Cl)o1)N1CCN(c2ccccc2)CC1,n,n,35.5µM,n
COc1cc(OC)c(N(C)C(=O)c2c(C)oc3ncnc(N4CCCCC4)c23)cc1Cl,x,n,n,n
SMILES,aSyn yeast inh,Abeta yeast res,TDP43 rescue,FUS yeast rescue
Cc1ccc2c(c1)c1c(n2CC2COC(C)(C)O2)C(=O)CCC1 (configuration not stated),n,n,12.6µM,n
O=C(Nc1cccnc1)C1Cc2c(-c3ccccc3Oc3ccccc3)ccnc2O1 (configuration not stated),n,n,28µM,n
CCOC(=O)c1ccc(NC(=O)CC2C(=O)N(c3ccc(F)cc3)C(=O)N2Cc2ccc3c(c2)OCO3)cc1 (configuration not stated),x,n,n,40µM
Cc1ccc(N(Cc2cccs2)C(=O)COc2ccccc2[N+](=O)[O-])cc1,x,n,u,n
CCn1c(/C=C/c2ccc(O)cc2)nc2ccccc2c1=O,n,n,18µM,n
Cc1ccc(C)c(NC(=O)[C@@H]2CCCN2S(=O)(=O)c2cccc3cccnc23)c1,x,x,x,n
COc1cc(Br)c(CC(=O)NO)cc1OC,n,x,x,x
NC(=O)c1cc(C(=O)c2cccc(Cl)c2Cl)c[nH]1,n,n,n,n
C=CCN1c2ccc(Br)cc2C(=O)CS1(=O)=O,n,n,20µM,n
COc1ccccc1C(=O)Nc1nsc(-c2ccccc2)n1,n,n,12.6µM,n
CCC(C)Sc1nc2c(c(=O)n1C)SC(C)C2 (configuration not stated),n,n,18µM,n
COc1cccc(NC(=O)CCSc2ccc3ccccc3n2)c1,n,n,12.6µM,x
O=c1c2ccccc2nnn1COc1cccc2ccccc12,u,n,13µM,n
COc1cc(-c2coc3c(C(=O)NCc4cccc(Cl)c4)cccc23)ccc1O,u,n,u,u
O=S(=O)(NCc1ccco1)c1cnc(Cl)c(Br)c1,u,n,14.1µM,x
Cc1ccc(F)cc1-c1nc(NCC2CC2)nc2ccsc12,n,n,20µM,n
NC(=S)NN=Cc1nccc2ccccc12,20µM,u,n,n
O=C(O)c1ccc(/C=C/C(=O)c2ccc3c(c2)OCCCO3)cc1,n,n,n,n
CC(C)(C)c1ccc(S(=O)(=O)NCC(=O)N2CCN(c3ncccn3)CC2)cc1,x,x,x,n
COc1ccc(OC)c(NC(=O)N2CCN(S(=O)(=O)c3ccc4c(ccn4C)c3)CC2)c1,u,n,n,u
OCc1ccc(-c2nn(Cc3ccccc3)c3ccccc23)o1,4µM,n,n,n
Cc1onc(-c2ccc(Cl)cc2)c1-c1ccn(S(=O)(=O)c2ccccc2)n1,x,x,x,n
CCCN(Cc1nnc(-c2ccccc2Cl)o1)C(=O)COc1ccc(Cl)cc1,n,n,35µM,x
CCN1C(=O)c2ccccc2S(=O)c2ccc(C(=O)NCc3ccc(Cl)cc3)cc21 (configuration not stated),x,n,n,u
N/C(=N\OC(=O)c1ccco1)c1cccc([N+](=O)[O-])c1,n,n,u,n
SMILES,aSyn yeast inh,Abeta yeast res,TDP43 rescue,FUS yeast rescue
CC(=O)c1ccc([C@H](O)[C@H](C)C(=O)N(C)c2ccccc2)cc1,x,x,x,n
FC(F)(F)c1ccc(-c2nnc(-c3cccnc3)o2)cc1,n,n,13µM,n
COCCNc1nc(Oc2cccc(F)c2)c2sccc2n1,n,n,u,n
COc1ccc(OCC(=O)Nc2cccc(-c3nc4ccccc4s3)c2C)cc1,x,n,n,n
O=C(COc1ccccc1)Nc1nnc(-c2ccccc2)o1,20µM,u,u,n
COc1cccc([C@H]2NC(=O)C/C=C/[C@@H](C)[C@@H](c3cccc(OC)c3)NC(=O)C/C=C/[C@H]2C)c1,x,x,x,n
Cc1ccc(S(=O)(=O)c2c(N)n(Cc3ccco3)c3nc4ccccc4nc23)cc1C,n,n,n,25µM
CSc1nc2ccccc2n1Cc1cccc([N+](=O)[O-])c1,n,n,n,n
CCOC(=O)c1cc(-c2ccccc2C)n(CC2CC(c3cccc([N+](=O)[O-])c3)=NO2)n1 (configuration not stated),n,n,20µM,n
Cc1cc(NCc2ccccc2Cl)n2cnnc2n1,x,n,n,n
Cc1ccc(Nc2ncnc3onc(C)c23)cc1Cl,x,n,35µM,n
